# High-throughput results (PubChem BioAssay)
# Compounds with a hit are over-represented: about 3.5% of the library has one in this group of screens.
# Pf apPOL block = Pf-apPOL DNA polymerase inhibition; Recombinant Pf-apPOL, molecular beacon fluorescence, 1.5 h; inhibition, % at 10 µM; 0.25% of 210,000 active; AID 1794808
# mHTT CaM bind = inhibitors of human mutant huntingtin-calmodulin interaction. P42858. AlphaScreen His-mHTT/GST-CaM binding, luminescence. inhibition, % at 15 µM. 3.6% of 190,000 active. AID 1671202;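 further: 0% = both proteins with DMSO and 100% = one protein alone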
# Starred values were filed as active, the others as inactive; . = not tested or not shown. No stated cut-off is given here; in the data, active means inhibition above about 50%; inactive means the rest.
SMILES,Pf apPOL block,mHTT CaM bind
CCN1CCN(C2CCN(C(=O)c3ccc(C)cc3)CC2)C1=O,-5,-9
O=C(CSc1cn(Cc2ccc(F)cc2)c2ccccc12)N1CCOCC1,2,33
COc1ccc(C2CC(c3ccc(F)cc3)=NN2C(=O)CN2CCOCC2)cc1 (stereo unspecified),-4,64*
Cn1c(-c2cc3ccc(O)c(CN4CCCCCC4)c3oc2=O)nc2ccccc21,1,-2
O=C(Nc1cccn2c(C3CCC3)nnc12)C1CCCO1 (stereo unspecified),-2,-1
Cc1ccccc1CSCCNC(=O)c1ccc([N+](=O)[O-])cc1,5,13
COc1cc(/C=C2/C(=O)N(c3ccc(C(=O)O)cc3)N=C2C)c([N+](=O)[O-])cc1OC,100*,6
c1cn(CCCNc2ncnc3nc[nH]c23)cn1,3,4
O=C(CCc1ccccc1)NC(c1cccs1)c1ccc2cccnc2c1O (stereo unspecified),-4,19
Cc1ccc(Nc2ccc(NC(=O)c3snnc3C)cc2)nn1,-4,100*
Cc1c(C)n(CC(O)CNC(C)c2ccccc2)c2ccccc12 (stereo unspecified),-4,31
Cc1nn(C)c2ncc(C(=O)NCc3ccccc3)c(NCc3ccccc3)c12,-4,2
CC(c1ccccc1O)N(Cc1ccccc1)C(=S)Nc1ccc(Cl)c(Cl)c1 (stereo unspecified),-5,.
COc1ccc(CNC(=O)c2cnn3c(C(F)(F)F)cc(-c4ccc5c(c4)OCO5)nc23)cc1,9,-2
COc1ccc(NC(=O)N2CCC3(CC2)Nc2cc(F)ccc2-n2cccc23)cc1,-3,66*
O=S(=O)(c1cccnc1)N1CCC(n2c(-c3cccs3)nc3cccnc32)C1 (stereo unspecified),1,16
COc1cccc(NC(=O)N2CCOc3ccccc32)c1,-7,-4
CN(Cc1ccccc1)C(=O)c1cnn2c(C(F)(F)F)cc(-c3cccs3)nc12,-4,21
COc1ccc(C2C(C(=O)N(C)C3CCCCC3)c3cc(OC)c(OC)cc3C(=O)N2C)cc1 (stereo unspecified),3,9
COc1ccccc1CC(=O)NCCc1ccccc1,-2,63*
O=C(NCCc1ccccc1)C1CC(=O)N(CCc2c[nH]c3ccc(Cl)cc23)C1 (stereo unspecified),-2,90*
COc1ccc(/C=C2\C(=O)NN(c3ccc(Cl)c(Cl)c3)C2=O)cc1,-5,5
O=S(=O)(c1ccc(Cl)cc1)N1CCC(n2c(-c3ccoc3)nc3cccnc32)C1 (stereo unspecified),-4,-1
COc1ccc(C2/C=C\CN(C(=O)OCc3ccccc3)CC(=O)N2Cc2ccc(F)cc2)cc1 (stereo unspecified),-5,92*
Cc1ccc(CC(=O)N2CCc3c(c(COCc4ccccc4F)nn3C)C2)cc1,-8,7
SMILES,Pf apPOL block,mHTT CaM bind
Cn1ncc(N2CCCC(C(=O)NCCCN3CCCC3=O)C2)cc1=O (stereo unspecified),-3,100*
Cc1ccc(C(O)C(C)C)cc1 (stereo unspecified),-32,0
COc1ccc(C2C3=C(CCCC3=O)N=C3c4ccccc4C(=O)C32)cc1OC (stereo unspecified),-3,36
COCCN=C1Nc2ccccc2NC12CCCN(C(=O)c1cc(F)ccc1F)C2 (stereo unspecified),-4,18
CCn1cnc2sc(C(=O)NCc3ccccn3)c(C)c2c1=O,1,-4
Cc1ccnc(N2CCCC(C(=O)NCCCN3CCCc4ccccc43)C2)n1 (stereo unspecified),6,52*
COc1ccc(CNc2ccc(F)c(Cl)c2)cc1C,-4,-17
Cc1ccc(N2COc3cc4c(cc3C2)OCO4)cc1,-5,14
NCCN1C(=O)S/C(=C\c2ccc(F)c(Oc3ccccc3)c2)C1=O,-14,71*
CCN(CC)c1ccc(Nc2nc(-c3c(C)nc4sccn34)cs2)cc1,0,93*
COc1cc(C(=O)Nc2c3c(nn2-c2ccc(C)cc2C)CSC3)cc(OC)c1OC,-7,-2
Cc1ccc(C(=O)N2CCC(COc3ccc(C(=O)N4CCOCC4)cc3)CC2)c(C)c1,-1,19
CCn1c(=O)c2ccnn2c2ccc(C(=O)NCc3ccc(F)cc3)cc21,-1,-2
COc1cc(C(CCN2CCCC(C)C2)c2c(OC)cc(OC)c3c2OC(=O)CC3c2ccc(N(C)C)cc2)cc(OC)c1OC (stereo unspecified),7,93*
CC1=CC(=O)C(C(C)C)=CC1=NC(=O)c1ccc(C)cc1,-1,60*
COc1ccc(Nc2nc(-c3sc(C)nc3C)cs2)cc1,-4,52*
Cc1ccnc(N2CCC(C(=O)NCCSCc3ccco3)CC2)n1,5,4
Cc1cccc(C(=O)N2CCCCC2CCN2CCCC2)c1 (stereo unspecified),-7,-7
Cc1nnc(N2C(=O)c3ccc(Oc4ccc([N+](=O)[O-])cc4)cc3C2=O)s1,-5,4
COc1ccc(CNC(=O)CN(C)S(=O)(=O)c2ccc3[nH]c4c(c3c2)CCCC4)cc1,-2,32
COc1cccc(CNC(=O)C2CCCN(C(=O)c3ccccc3F)C2)c1OC (stereo unspecified),-18,26
